From the supplement of paper PMC13380429

How the values were obtained:
[1] = tested on: Vero E6 infected with SARS-CoV-2; assay: morphology score (similarity to uninfected cells); higher = more like uninfected cells; conditions: 24 h
[2] = tested on: Vero E6 infected with SARS-CoV-2; assay: SARS-CoV-2 infection rate relative to infected DMSO; higher = more infection, active = 60 or less; conditions: 24 h

SMILES	morphology score [1]	SARS-CoV-2 infection rate [2]
O=C(c1cncc(Br)c1)N1CCC(N2CCCC2)CC1 (10 µM)	0.146	108% (inactive)
CC(C)(C)c1ccc(C(O)CCCN2CCC(C(O)(c3ccccc3)c3ccccc3)CC2)cc1 (stereo not drawn) [terfenadine] (10 µM)	0.133	96% (inactive)
Oc1cc(O)cc(/C=C/c2ccc(O)c(O)c2)c1 [piceatannol] (10 µM)	-0.206	112% (inactive)
CC(C)(C)NCC(O)c1ccccc1Cl (stereo not drawn) [tulobuterol] (10 µM)	-0.0152	115% (inactive)
COc1ccc(CC(C)NCC(O)c2ccc(O)c(NC=O)c2)cc1 (stereo not drawn) [formoterol] (10 µM)	0.0444	100% (inactive)
COc1ccc(CC2NCCc3c2[nH]c2ccc(C)cc32)c(Cl)c1OC (stereo not drawn) (0.833333 µM)	-0.0343	104% (inactive)
O=C(N[C@@H]1Cc2ccccc2N(C[C@@H](O)CO)C1=O)c1cc2cc(Cl)sc2[nH]1 (10 µM)	-0.155	105% (inactive)
CC1(C)NC(=O)N(c2ccc([N+](=O)[O-])c(C(F)(F)F)c2)C1=O [nilutamide] (10 µM)	0.15	108% (inactive)
Oc1c(I)cc(Cl)c2cccnc12 [clioquinol] (10 µM)	0.127	90% (inactive)
CC(C)C(=O)Nc1ncc(-c2cc(C(F)F)nn2-c2c(Cl)cccc2Cl)s1 (10 µM)	-0.133	108% (inactive)
CCOC(=O)Nc1ccc2c(c1)N(C(=O)CN(C)C)c1ccccc1CC2 [tiracizine] (10 µM)	-0.162	111% (inactive)
Nc1ncnc(Nc2ccc(Cl)cc2)n1 [chlorazanil] (10 µM)	0.133	106% (inactive)
CCNC(=O)C[C@@H]1N=C(c2ccc(Cl)cc2)c2cc(OC)ccc2-n2c(C)nnc21 (10 µM)	-0.0652	106% (inactive)
CCC(=O)OCC(=O)[C@@]1(OC(=O)CC)[C@H](C)C[C@H]2[C@H]3[C@H]([C@@H](O)C[C@@]21C)[C@@]1(C)C=CC(=O)C=C1C[C@H]3Cl [alclometasone-dipropionate] (10 µM)	0.139	98% (inactive)
O=C(/C=C/c1ccc2ccccc2n1)c1ccncc1 (0.833333 µM)	0.0453	104% (inactive)
Cc1ccc(CCCO)c(NCc2ccc3nc(NCCCN4CCOCC4)n(Cc4nc(C)ccc4O)c3c2)c1 (10 µM)	0.227	96.5% (inactive)
C1=N/C2=N/c3ccc(OCCN4CCCC4)c(c3)COC/C=C/COCc3cccc(c3)C(=C1)N2 [pacritinib] (0.833333 µM)	0.286	80% (inactive)
NC(=O)c1ccc(I)c([N+](=O)[O-])c1 [iniparib] (10 µM)	0.0662	106% (inactive)
NC(=O)OCC(COC(N)=O)c1ccccc1 [felbamate] (10 µM)	-0.0125	99% (inactive)
Clc1ccccc1C(c1ccccc1)(c1ccccc1)n1ccnc1 [clotrimazole] (10 µM)	0.254	78.5% (inactive)
Clc1ccc(CO/N=C(\Cn2ccnc2)c2ccc(Cl)cc2Cl)c(Cl)c1 [oxiconazole] (10 µM)	-0.0771	114% (inactive)
COc1cc(SC)ccc1C(=O)N1CCC(Cc2ccccc2)CC1 (10 µM)	0.0267	104% (inactive)

SMILES	morphology score [1]	SARS-CoV-2 infection rate [2]
CCc1nc(N)nc(N)c1-c1ccc(Cl)cc1 [pyrimethamine] (0.833333 µM)	-0.0159	115% (inactive)
c1cc(CN2CCCCC2)cc(OCCCNc2nc3ccccc3s2)c1 [zolantidine] (10 µM)	0.67	44% (active)
c1ccc(-c2nn3c(c2-c2ccnc4cc(OCCN5CCOCC5)ccc24)CCC3)nc1 (10 µM)	0.686	80% (inactive)
N=C(N)c1ccc(/C=C/c2ccc(C(=N)N)cc2O)cc1 [hydroxystilbamidine] (10 µM)	0.115	109% (inactive)
N#Cc1ccncn1 [4-pyrimidinecarbonitrile] (10 µM)	0.0783	97% (inactive)
Oc1cc(Cl)ccc1Oc1ccc(Cl)cc1Cl [triclosan] (10 µM)	0.237	95% (inactive)
CC(=O)N(CC(O)CO)c1c(I)c(C(=O)NCCO)c(I)c(C(=O)NCC(O)CO)c1I (stereo not drawn) [ioxilan] (10 µM)	0.00249	114% (inactive)
Cn1cc(-c2ccc3nnc(Sc4ccc5ncccc5c4)n3n2)cn1 (10 µM)	0.144	87% (inactive)
O=C(OCCN1CCOCC1)C1(c2ccccc2)CCCCC1 (10 µM)	-0.00229	106% (inactive)
Nc1nc(NC2CC2)cc(-c2cccc(Cl)c2Cl)n1 (10 µM)	0.121	97% (inactive)
CC(C)COc1ccc(CNC(=O)N(Cc2ccc(F)cc2)C2CCN(C)CC2)cc1 [pimavanserin] (10 µM)	0.709	23% (active)
N#Cc1cnc2c(Cl)cc(NCc3cn(CCN4CCCCCC4)nn3)cc2c1Nc1ccc(F)c(Cl)c1 [cot-inhibitor-1] (10 µM)	0.16	104% (inactive)
C[C@]12CC[C@H](O)CC1=CC[C@@H]1[C@@H]2CC[C@]2(C)C(c3cccnc3)=CC[C@@H]12 [Abiraterone (CB-7598)] (10 µM)	-0.0295	115% (inactive)
CCCCCCCCCCC(=O)O[C@H]1CC[C@H]2[C@@H]3CCC4=CC(=O)CC[C@]4(C)[C@H]3CC[C@]12C [Testosterone (undecanoate)] (10 µM)	0.107	98.5% (inactive)
COc1cc(OC)cc(C(=O)NNC(=O)Nc2cccc3ccccc23)c1 (10 µM)	0.0721	105% (inactive)
Cn1nc(C(C)(C)C)cc1C(=O)N[C@@H](Cc1cccc(Cl)c1)C(=O)NCC#N [cathepsin-inhibitor-1] (10 µM)	0.186	97.5% (inactive)
CC(C)(C)c1ccc(-c2nc3ccccc3[nH]2)cc1 (10 µM)	0.557	64% (inactive)
COc1cc2c(cc1-c1c(C)noc1C)ncc1[nH]c(=O)n([C@H](C)c3ccccn3)c12 (10 µM)	-0.154	112% (inactive)
O=C1C=CC(=O)C2=C1C1c3ccccc3C2c2ccccc21 (10 µM)	0.00761	102% (inactive)
CC1=NN=C(c2ccc(N)cc2)c2cc3c(cc2C1)OCO3 (10 µM)	-0.0987	112% (inactive)
Cc1cccc(C)c1OCC(=O)N[C@@H](Cc1ccccc1)[C@@H](O)C[C@H](Cc1ccccc1)NC(=O)[C@H](C(C)C)N1CCCNC1=O [Lopinavir] (10 µM)	0.184	82% (inactive)
COc1ccc(C(=O)c2ccccc2)c(O)c1 [oxybenzone] (10 µM)	0.131	102% (inactive)

SMILES	morphology score [1]	SARS-CoV-2 infection rate [2]
C[C@@H]1CC[C@H]2[C@@H](C)C(=O)O[C@@H]3O[C@@]4(C)CC[C@@H]1[C@]32OO4 [artemisinin] (10 µM)	-0.0301	106% (inactive)
CC[N+](CC)(CC)CC(=O)Nc1c(C)cccc1C (10 µM)	0.0409	104% (inactive)
Nc1nc(=O)[nH]cc1F [flucytosine] (10 µM)	-0.016	107% (inactive)
N#Cc1c[nH]c2c(C(=O)N3CCN(CCc4ccc(F)cc4)CC3)cccc12 [pruvanserin] (10 µM)	0.117	98.5% (inactive)
CCC[N+]12[C@H](O)[C@@H](CC)[C@@H]3C[C@H]1[C@@H]1N(C)c4ccccc4[C@]14C[C@H]2[C@@H]3[C@H]4O [neo-gilurytmal] (10 µM)	-0.0363	116% (inactive)
Nc1nc2c(ncn2[C@@H]2O[C@H](CO)[C@@H](O)[C@H]2O)c(=O)[nH]1 [guanosine] (10 µM)	0.0982	106% (inactive)
CNC[C@H](O)[C@@H](O)[C@H](O)[C@H](O)CO [meglumine] (10 µM)	-0.00131	104% (inactive)
Brc1ccc(NC2C3CC4CC(C3)CC2C4)cc1 (stereo not drawn) [bromantan] (10 µM)	-0.111	99.5% (inactive)
CN(C)CCOC(c1ccccc1)c1ccccc1 [diphenhydramine] (10 µM)	0.203	86.5% (inactive)
CC(C)c1nc(CN(C)C(=O)N[C@H](C(=O)N[C@@H](Cc2ccccc2)C[C@H](O)[C@H](Cc2ccccc2)NC(=O)OCc2cncs2)C(C)C)cs1 [Ritonavir] (10 µM)	0.0318	95% (inactive)
COc1cc(NC(=O)c2cccc(-n3cc(NC(=O)Nc4cccc(C)c4)cn3)c2)cc(OC)c1OC (10 µM)	-0.0791	104% (inactive)
Clc1cccc(Cl)c1CSc1nnc(-c2cnccn2)s1 [yoda-1] (10 µM)	0.286	89% (inactive)
COc1ccc2c(NC(=O)Nc3cccc(C(F)(F)F)n3)ccnc2c1 (10 µM)	-0.049	101% (inactive)
CCN(CC)CC1CCN(c2ncc3ncnc(Nc4ccc(F)c(Cl)c4)c3n2)CC1 (10 µM)	-0.273	112% (inactive)
COc1ccc(OC)c2c(=S)c3ccccc3[nH]c12 (10 µM)	-0.0609	106% (inactive)
Cc1cnc(NC(=O)Nc2cc(Br)c(C)cc2OC[C@@H]2CNCCO2)cn1 (0.833333 µM)	0.0474	111% (inactive)
CC(C)(OCc1nn(Cc2ccccc2)c2ccccc12)C(=O)O [bindarit] (10 µM)	0.132	112% (inactive)
O=P(O)(O)CN(CCN(CP(=O)(O)O)CP(=O)(O)O)CP(=O)(O)O (10 µM)	0.137	104% (inactive)
CC[C@@]1(O)C(=O)OCc2c1cc1n(c2=O)Cc2cc3c(CN(C)C)c(O)ccc3nc2-1 [topotecan] (10 µM)	0.0619	108% (inactive)
COCC(=O)Nc1c(I)c(C(=O)NCC(O)CO)c(I)c(C(=O)N(C)CC(O)CO)c1I (stereo not drawn) [iopromide] (10 µM)	-0.11	106% (inactive)
